Experimental data reported in PubChem BioAssay (Tox21).
Several values for one entry are separate records, joined by “and”; a condition that tells them apart may be missing. Identical values can stand only once. Inconclusive results are not listed. Where a structure was tested more than once in an assay, its records may differ in their call. Activity calls are given as the source filed them. Unless noted, the call rests on the fitted dose curve; in most records, active means well fitted curve in the direction sought with a large enough effect in the repeat runs; inconclusive means weak or mixed curves; inactive means no such curve, though single readings can be large; an effect the other way counts as inactive or inconclusive.

Columns and labels:
[1] = qHTS assay to identify small molecule agonists of the NFkB signaling pathway (AID 1159509; active means well fitted curve in the direction sought with a large enough effect in the signal ratio in the repeat runs, not every such curve was filed as active; the % refers to the signal ratio; further: series mostly up to about 61 µM)
In short: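 Pathway activation was measured in ME-180 cells stably expressing beta-lactamase under NF-kB response element control. Substrate cleavage was read as the 460/530 nm emission shift after 5 hr compound incubation.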

[2] = qHTS assay to identify small molecule agonists of the NFkB signaling pathway - cell viability counter screen (AID 1159515; calls by dose curve; further: series mostly up to about 61 µM; nearly all actives have a fitted effect of over 55% in size)
In short: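 Read by CellTiter-Glo luminescence (30 min, room temperature) in the wells also used for the beta-lactamase FRET read. ME-180 NFkB-bla cells at 2,000 per well were plated overnight, then exposed to compound for 5 hr at 37 C.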

[3] = qHTS assay to identify small molecule agonists of the endoplasmic reticulum stress response signaling pathway (AID 1159516; active means well fitted activation curve with a large enough effect in the signal ratio in the repeat runs, not every such curve was filed as active; the % refers to the signal ratio)
In short: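 Ratiometric FRET readout (405 nm excitation; 460 and 530 nm emission) of a beta-lactamase gene driven by the ER stress response element, after 2 hr substrate loading. HeLa ESRE-bla cells were seeded overnight and treated with compounds for only 5 hr at 37 C.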

[4] = qHTS assay to identify small molecule agonists of the endoplasmic reticulum stress response signaling pathway - cell viability counter screen (AID 1159517; calls by dose curve; further: nearly all actives have a fitted effect of over 50% in size; further: potency means the concentration at half of the fitted maximal effect)
In short: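 ESRE-bla HeLa cells (1,500/well) were plated overnight at 37 C and exposed to compounds for 5 hr. After the 2 hr beta-lactamase substrate read, CellTiter-Glo went into the same wells, and luminescence was read after 30 min at room temperature.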

[5] = qHTS assay to identify small molecule antagonists of the retinoid-related orphan receptor gamma (ROR-gamma) signaling pathway - cell viability counter screen (AID 1159520); further: nearly all actives have a fitted effect of over 50% in size; further: potency means the concentration at half of the fitted maximal effect
In short: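 Cytotoxicity was read from cellular ATP (CellTiter-Glo luminescence) after 16 hr at 37 C with 1 uM doxycycline induction. The inducer was added 2 hr after compound transfer to Tet-on ROR gamma CHO cells.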

[6] = target: Nuclear receptor ROR-gamma (Homo sapiens) (UniProt P51449); assay: qHTS assay to identify small molecule antagonists of the retinoid-related orphan receptor gamma (ROR-gamma) signaling pathway (AID 1159521; further: nearly all actives have a fitted effect of over 50% in size; further: potency means the concentration at half of the fitted maximal effect)
In short: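 Antagonist read-out: drop in luminescence (ONE-Glo) from an RORE-LUC reporter in CHO cells with doxycycline-inducible ROR-gamma; 2 hr compound pretreatment, 1 uM doxycycline, 16 hr incubation at 37 C.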

[7] = qHTS assay to identify small molecule agonists of the AP-1 signaling pathway - cell viability counter screen (AID 1159525; calls by dose curve; further: nearly all actives have a fitted effect of over 55% in size)
In short: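 Intracellular ATP by Cell Titer Glo luminescence (30 min, RT) in the same ME-180 AP-1-bla wells after the 5 h compound exposure at 37 °C. Normalised to tetra n-octyl ammonium bromide and DMSO controls.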

[8] = qHTS assay to identify small molecule agonists of the AP-1 signaling pathway (AID 1159526; calls by dose curve; further: potency means the concentration at half of the fitted maximal effect)
[9] = target: Retinoic acid receptor RXR-alpha (Homo sapiens) (UniProt P19793); assay: qHTS assay to identify small molecule agonists of the RXR signaling pathway (AID 1159527; calls by dose curve; further: nearly all actives have a fitted effect of over 35% in size)
In short: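 Agonist-mode beta-lactamase reporter assay: HEK 293T RXR-alpha-UAS-bla cells treated 16 hr at 37 C with compounds, 9-cis retinoic acid as positive control. LiveBLAzer FRET substrate, 405 nm excitation, 460/530 nm emission.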

[10] = qHTS assay to identify small molecule agonists of the RXR signaling pathway - cell viability counter screen (AID 1159529); further: nearly all actives have a fitted effect of over 50% in size; further: potency means the concentration at half of the fitted maximal effect
In short: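 CellTiter-Glo luminescence gave viability in the wells also read for beta-lactamase. Cells (RXR-alpha-UAS-bla HEK 293T, 2% charcoal-stripped FBS medium) had 5 hr plating, then 16 hr compound exposure at 37 C; tetraoctyl ammonium bromide served as positive control.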

[11] = qHTS assay to identify small molecule antagonists of the retinoic acid receptor (RAR) signaling pathway (AID 1159552; further: nearly all actives have a fitted effect of over 50% in size)
In short: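 Luminescent RARE reporter read-out in C3RL4 cells: 6 hr co-treatment at 37 C of test compounds with retinol at 1 uM final. Cells plated overnight beforehand; luciferase reagent incubated 30 min at room temperature before reading.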

[12] = qHTS assay to identify small molecule agonists of the retinoic acid receptor (RAR) signaling pathway (AID 1159553); further: potency means the concentration at half of the fitted maximal effect
In short: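 Luminescence was measured 30 min after luciferase reagent addition at room temperature. Before that, C3RL4 reporter cells (1,000 per well, plated overnight) were treated with compound for 6 hr at 37 C and 5% CO2.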

[13] = qHTS assay to identify small molecule antagonists of the estrogen related receptor (ERR) signaling pathway from Tox21 library - cell viability counter screen (AID 1224834); further: nearly all actives have a fitted effect of over 30% in size; further: potency means the concentration at half of the fitted maximal effect
In short: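 CellTiter-Fluor fluorescence, read after 30 min at 37 C, measures viability of ERR cells. Cells plated at 2,000/well and incubated 6 h before pin-tool compound addition, then exposed 17.5 hours at 37 C.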

[14] = qHTS assay to identify small molecule antagonists of the estrogen related receptor (ERR) signaling pathway - cell viability counter screen (AID 1224818);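 further: series mostly up to about 46 µM; viability measured after 17.5 h of compound exposure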
In short: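 Cytotoxicity counter screen: fluorescence from CellTiter-Fluor, added after 17.5 h compound exposure at 37 C and read 30 min later. ERR cell line seeded at 2,000 cells/well, preincubated 6 h before dosing.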

[15] = qHTS assay to identify small molecule antagonists of the estrogen related receptor signaling pathway with the pleiotropic PPARgamma coactivator (PGC) cell viability counter screen (AID 1224822; further: series mostly up to about 46 µM)
In short: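 Viability counter-screen read by fluorescence intensity after 30 min with CellTiter-Fluor at 37 C; PGC/ERR reporter cells were exposed to compounds for 17.5 h at 37 C following a 6 h preincubation.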

[16] = qHTS assay to identify small molecule antagonists of the retinoid acid receptor (RAR) signaling pathway - cell viability counter screen (AID 1159551); further: nearly all actives have a fitted effect of over 35% in size
In short: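 Cytotoxicity counter screen: ATP content quantified by CellTiter-Glo luminescence in C3RL4 cells treated 6 hr at 37 C with compound and retinol (1 uM final). Cells plated at 1,000/well and cultured overnight before dosing.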

Measured: Potency

Chain of Retinoic acid receptor RXR-alpha (Homo sapiens) (P19793 whole entry, looked up): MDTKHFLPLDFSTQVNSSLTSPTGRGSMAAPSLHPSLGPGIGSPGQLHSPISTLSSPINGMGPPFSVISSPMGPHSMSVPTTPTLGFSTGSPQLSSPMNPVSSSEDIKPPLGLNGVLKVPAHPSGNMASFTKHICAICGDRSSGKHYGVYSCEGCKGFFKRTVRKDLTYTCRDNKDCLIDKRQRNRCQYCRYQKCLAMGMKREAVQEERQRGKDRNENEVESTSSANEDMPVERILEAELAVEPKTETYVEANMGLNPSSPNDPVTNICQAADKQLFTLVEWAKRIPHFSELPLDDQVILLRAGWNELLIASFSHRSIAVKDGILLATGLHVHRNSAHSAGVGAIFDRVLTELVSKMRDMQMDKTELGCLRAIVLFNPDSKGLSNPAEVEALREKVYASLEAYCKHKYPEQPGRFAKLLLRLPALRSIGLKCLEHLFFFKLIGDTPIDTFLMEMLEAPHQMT

NC(=O)/N=N/C(N)=O
not listed: [14] | [15] | [16]
inactive: all other assays above

NS(=O)(=O)c1cc2c(cc1Cl)NC=NS2(=O)=O
not listed: [16]
inactive: all other assays above

CC1=C(CC(=O)O)c2cc(F)ccc2/C1=C\c1ccc(S(C)=O)cc1 (centres undefined)
not listed: [9] | [11] | [12]
inactive: all other assays above

CCCCCCCCC
not listed: [11] | [12] | [14] | [15]
inactive: all other assays above

C=CC(=O)OCCCCCCCC(C)C
not listed: [14] | [15] | [16]
inactive: all other assays above

CCOC(=O)[C@H](CCc1ccccc1)N[C@@H](C)C(=O)N1Cc2ccccc2C[C@H]1C(=O)O
inactive and 26.8 µM (active): [8]
not listed: [14] | [15] | [16]
inactive: all other assays above

O=C(c1cc(O)c(O)c(O)c1)c1ccc(O)c(O)c1O
active: [13] 54.3 µM and 54.5 µM
21.7 µM (active) and inactive: [6]
not listed: [14] | [15]
inactive: all other assays above

Oc1ccc2ccccc2c1N=Nc1ccccc1
active: [12] 12.2 µM | [13] 27.3 µM
not listed: [3] | [8] | [10] | [14] | [15]
inactive: all other assays above

ClC1=C(Cl)C(Cl)(Cl)C(Cl)=C1Cl
active: [4] 27.7 µM and 49 µM | [5] 7.74 µM and 6.11 µM
inactive and 68.6 µM (active): [12]
not listed: [3] | [14] | [15] | [16]
inactive: all other assays above

Oc1ccc2ccccc2c1
not listed: [5] | [14] | [15]
inactive: all other assays above

CCCCC(CC)COC(=O)CCCCCCCC(=O)OCC(CC)CCCC (centres undefined)
17.2 µM (active) and inactive: [13]
not listed: [6] | [11] | [12] | [14] | [15]
inactive: all other assays above

O=S(=O)(O)c1cc(S(=O)(=O)O)c2c(N=Nc3ccccc3)c(O)ccc2c1
active: [13] 54.7 µM and 34.4 µM
not listed: [6] | [11] | [12] | [14] | [15]
inactive: all other assays above

S=c1nc[nH]c2nc[nH]c12
active: [10] 3.01 µM
not listed: [4] | [9] | [13] | [14] | [15] | [16]
inactive: all other assays above

C=C(C)C(=O)OCCCCCC
not listed: [6] | [14] | [15]
inactive: all other assays above

CS(=O)(=O)c1ccc([C@@H](O)[C@@H](CO)NC(=O)C(Cl)Cl)cc1
not listed: [6] | [11] | [12] | [14] | [15]
inactive: all other assays above

COC(=O)Nc1nc2ccc(Sc3ccccc3)cc2[nH]1
54.5 µM (active) and inactive: [6]
active: [5] 26.6 µM
not listed: [9] | [12] | [14] | [15] | [16]
inactive: all other assays above

Cc1ccc(C(=O)O)o1
not listed: [9] | [11] | [12] | [14] | [15]
inactive: all other assays above

Cc1cc(NS(=O)(=O)c2ccc(N)cc2)no1
not listed: [9] | [11] | [14] | [15] | [16]
inactive: all other assays above

CC(C)n1c(/C=C/[C@@H](O)C[C@@H](O)CC(=O)O)c(-c2ccc(F)cc2)c2ccccc21
active: [6] 486 nM and 168 nM
not listed: [5] | [10] | [11] | [12] | [14] | [15]
inactive: all other assays above

CC(C)(CO)COC(=O)C(C)(C)CO
not listed: [6] | [14] | [15] | [16]
inactive: all other assays above

CC1=CC[C@H]2C[C@@H]1C2(C)C
not listed: [4] | [14] | [15] | [16]
inactive: all other assays above

OCC#CCO
inactive and 54.5 µM (active): [5]
not listed: [3] | [14] | [15] | [16]
inactive: all other assays above

CC(C)NCC(O)COc1cccc2ccccc12 (centres undefined)
not listed: [8]
inactive: all other assays above
